Here are results for 30 compounds from PubChem BioAssay (NCATS).

Unmarked numbers belong to inactive results. Records with an inconclusive call do not appear. The source made the active and inactive calls. Calls follow the shape of the dose curve; as a rule, active = well fitted curve in the direction sought with a large enough effect; inconclusive = small, poorly fitted or top-dose-only effect, or another doubt; inactive = no such curve, though single readings can be large; an effect the other way counts as inactive or inconclusive.

A short description of assay [1]: qHTS to identify inhibitors of the type 1 interferon - major histocompatibility complex class I in skeletal muscle: primary screen against the NCATS LOPAC collection (AID 1347405).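 Also: lytic HiBiT luminescence reporting HLA-B protein level; % is scaled to controls: 0 for no effect and ±100 for the full control effect.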 Put shortly:
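Cells: C25cl48 human myoblasts, HiBiT-tagged HLA-B*08:01, stimulated with IFN-beta 4.0 ng/ml. Compounds are titrated 1:4.3 over 7 points from 46 uM final and incubated 24 hrs; endogenous MHC class I is quantified by HiBiT lytic luminescence.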
A general note: Quantitative high-throughput screening tests each substance at several concentrations.

Assay [2] can be described thus: qHTS for inhibitors of adenylyl cyclases using a fission yeast platform: a pilot screen against the NCATS LOPAC library (AID 1347410).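 Also: plate controls were DMSO vehicle for no effect and DPI positive control for full effect.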 Put shortly:
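GFP from fbp1-GFP reporter, read by Acumen laser cytometry, indicates AC inhibition in fission yeast expressing AC9, GNAS and PDE4D2. Cells grown 18 h in the dark at 30C with compounds, final up to 57 uM.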

Assay [3] can be described thus: Validation qHTS assay for inhibitors of Activation Induced Cytidine Deaminase (AID): UDG Counterscreen signal (AID 1347427). Also: 0% is about no effect. The essentials: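 Counterscreen read of UDG activity (2 U/mL, 4/3x) in the FRET deamination format with AID (1 uM, 4/3x), DJC20/DJC23 substrates (250 nM, 4x), 4 h at room temperature. NaOH stop, fluorescence at 560 ex/665 em.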
Assay [4] deals with Single-stranded DNA cytosine deaminase (Homo sapiens) (UniProt Q9GZX7). Description: Validation qHTS assay for inhibitors of Activation Induced Cytidine Deaminase (AID): AID signal (AID 1347429). Also: % is scaled to controls: 0 for no effect and ±100 for the full control effect. The essentials:
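In this coupled qHTS, AID deaminates a FRET-labelled ssDNA substrate in the presence of UDG over 4 hr at room temperature. Compounds span up to 114 uM final.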

The next assay deals with Papain (Carica papaya) (UniProt P00784). Kind of assay: Primary qHTS assay for inhibitors of the protease papain (AID 1645873).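 Also: papain turnover of Z-FR-AMC read as the AMC fluorescence gain over 10 min.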 Also: potency is read from the fitted curve at half-maximal effect.
Assay [5] is described as follows: Primary qHTS for small molecule stabilizers of the endoplasmic reticulum resident proteome: Secreted ER Calcium Modulated Protein (SERCaMP) assay (AID 1508630). Also: % is scaled to controls: 0 for no effect and ±100 for the full control effect. The essentials: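 GLuc-SERCaMP-expressing SH-SY5Y cells, pretreated 16 h with compound, are challenged with thapsigargin to empty ER calcium stores; after 4 h, coelenterazine is added directly to the medium and luminescence is imaged.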

For assay [6], the target named is Calcium and integrin-binding protein 1 (Homo sapiens) (UniProt Q99828). Description: Validation qHTS for Identification of Calcium Integrin Binding protein 1 (CIB1) Competitor (AID 1508618). Also: % is scaled to controls: 0 for no effect and ±100 for the full control effect. The essentials: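 In this qHTS validation, the LOPAC set (up to 114 uM) was tested for blocking CIB1 binding to a fluorescein-tagged alphaIIb peptide, with FP detection at 480/540 nm.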

The nature of assay [7]: Primary qHTS for inhibitors of La Crosse Virus (LACV) - induced cell death in SH-SY5Y cells (AID 1508616).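 Also: top concentration of the series differs between compounds; 0% = infected DMSO wells and 100% = uninfected DMSO wells; higher means more rescue of cells from virus-induced death.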 The essentials: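 Readout was luminescence from ATPLite 1step added after a 6-day LACV infection (0.01 MOI) of SH-SY5Y cells that had received pin-transferred compound 24 hr after seeding.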
Assay [8] in a line: Confirmatory qHTS for small molecule stabilizers of the endoplasmic reticulum resident proteome: Secreted ER Calcium Modulated Protein (SERCaMP) assay (AID 1508628). Also: nearly all actives have a fitted effect of over 40% in size. Also: potency is read from the fitted curve at half-maximal effect. The essentials: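 We seeded SH-SY5Y-GLuc-SERCaMP cells, added compounds (three concentrations in the primary run, eleven up to 76.6 uM in confirmation), incubated 16 h, depleted ER calcium with thapsigargin, and read luciferase 4 h later.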

A short description of assay [9]: qHTS to identify inhibitors of the type 1 interferon - major histocompatibility complex class I in skeletal muscle: primary screen against the NCATS Mechanism Interrogation Plate v5.0 (MIPE) Libary (AID 1347411).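 Also: plate controls were vehicle for no effect and reference inhibitor for full effect; nearly all actives have a fitted effect of over 65% in size.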 The essentials: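 Cells were genome-edited human myoblasts carrying a HiBit tag on endogenous HLA-B. They were treated with IFN-beta (4.0 ng/ml) and titrated compounds (top 46 uM) for 24 hrs before lytic HiBiT detection.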

Assay [10] can be described thus: Primary qHTS for inhibitors of nuclear receptor binding SET domain protein 2 (NSD2) in an isogenic RCH-ACV NSD2 p.E1099K mutant (9B) (AID 1645876). Also: % is scaled to controls: 0 for no effect and ±100 for the full control effect; nearly all actives have a fitted effect of over 70% in size.
Assay [11] is described as follows: Counterscreen qHTS for small molecule stabilizers of the endoplasmic reticulum resident proteome: GLuc-NoTag assay (AID 1508627).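 Also: SH-SY5Y cells given compound then 100 nM thapsigargin to empty ER calcium; series mostly up to about 76 µM; 0% = thapsigargin alone and -100% = DMSO vehicle control.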 The essentials: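 SH-SY5Y cells stably expressing constitutively secreted GLuc (no SERCaMP tag) were pre-incubated 5 h, treated with compound for 19 h, then 100 nM thapsigargin for 4 h at 37C; medium GLuc read by coelenterazine luminescence.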

Assay [12] in a line: Cell Viability qHTS for small molecule stabilizers of the endoplasmic reticulum resident proteome (AID 1508629). To be noted: cell viability counter-screen, 100 nM thapsigargin for final 4 h.

Chain of Calcium and integrin-binding protein 1 (Homo sapiens) (Q99828 whole entry, looked up): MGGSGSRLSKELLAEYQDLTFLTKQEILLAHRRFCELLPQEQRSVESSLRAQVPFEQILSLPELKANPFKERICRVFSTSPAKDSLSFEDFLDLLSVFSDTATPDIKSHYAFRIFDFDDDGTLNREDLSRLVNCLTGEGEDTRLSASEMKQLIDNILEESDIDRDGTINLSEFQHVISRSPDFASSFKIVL
Chain of Papain (Carica papaya) (P00784 whole entry, looked up): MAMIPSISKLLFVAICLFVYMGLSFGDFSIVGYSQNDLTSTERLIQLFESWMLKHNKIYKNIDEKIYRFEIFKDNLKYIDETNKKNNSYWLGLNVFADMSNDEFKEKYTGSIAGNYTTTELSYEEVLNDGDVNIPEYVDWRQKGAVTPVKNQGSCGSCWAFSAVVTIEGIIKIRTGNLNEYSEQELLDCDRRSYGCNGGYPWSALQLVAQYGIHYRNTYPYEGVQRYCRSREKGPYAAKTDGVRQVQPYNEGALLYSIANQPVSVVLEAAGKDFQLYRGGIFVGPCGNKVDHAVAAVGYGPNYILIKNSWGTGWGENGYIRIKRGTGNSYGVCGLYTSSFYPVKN
Chain of Single-stranded DNA cytosine deaminase (Homo sapiens) (Q9GZX7 whole entry, looked up): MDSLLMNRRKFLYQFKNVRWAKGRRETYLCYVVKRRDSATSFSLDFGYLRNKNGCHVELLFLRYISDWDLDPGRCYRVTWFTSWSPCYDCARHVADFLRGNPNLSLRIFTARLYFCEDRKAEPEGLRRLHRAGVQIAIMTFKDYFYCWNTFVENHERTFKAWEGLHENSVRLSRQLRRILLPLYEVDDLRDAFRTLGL

For the compound `O=c1oc(Cl)c(Cl)c2ccccc12`, the Potency result (in assay [1]; in assay [3]; in assay [4]; with Papain (Carica papaya)) was “inactive” each time. For the same compound, in assay [2], the compound was called inactive.

As for `c1ccc(CN2CCC3(CCCc4ccccc43)CC2)cc1`, the Potency result (in assay [1]; in assay [3]; in assay [4]; in assay [5]; with Papain (Carica papaya)) was “inactive” each time. The compound was classed as inactive in [2].

`CC1CCN=C(N)S1` (stereo not given): the Potency entry (in assay [1]; in assay [3]; in assay [4]; in assay [6]; in assay [5]; with Papain (Carica papaya)) was “inactive” each time. In addition, in assay [2], the outcome was inactive.

For `O=C(O)c1ccccc1Nc1cccc(OCc2ccc3ccccc3n2)c1`, the Potency entry (in assay [1]; in [3]; in assay [4]; in assay [5]; with Papain (Carica papaya)) was “inactive” each time. Also, in [2], the outcome was inactive.

For `NCCCCN=C(N)N`, the Potency result (in assay [1]; in assay [3]; in [4]; in assay [6]; in [5]; in the assay with Papain (Carica papaya)) was “inactive” throughout. Besides, the result in [2] was inactive.

Turning to `Fc1ccc(CN(C2=NCCN2)c2c(Cl)cccc2Cl)cc1`, the Potency entry (in assay [1]; in assay [3]; in assay [4]; in assay [6]; with Papain (Carica papaya)) was “inactive” each time. In addition, the compound was classed as inactive in [2].

Regarding `Nc1ccc(-c2nc3ccc(-c4nc5ccc(N)cc5[nH]4)cc3[nH]2)cc1`, the Potency result in [1], in assay [4] and in assay [5] was “inactive” throughout. Also, the compound was called inactive in [2].

With `CCCCOC(=O)NS(=O)(=O)c1sc(CC(C)C)cc1-c1ccc(Cn2c(CC)nc3c(C)cc(C)nc32)cc1`, in [2], the compound was called inactive. For the same compound, the Potency entry (in assay [3]; in assay [4]; in assay [7]; in assay [6]; with Papain (Carica papaya)) was “inactive” in each case. Also, the Potency in [8] is 15.8 µM (active).

Regarding `COc1cc(/C=C(\C#N)C(=O)Nc2nnc(C(F)(F)F)s2)ccc1OCc1ccc(C(F)(F)F)cc1C(F)(F)F`, the call in [2] and in assay [9] was inactive. The Potency result in assay [3], in [7] and in assay [10] was “inactive” in each case.

As to `Cc1ccccc1/C=C/C1=NCCN1`, the compound was classed as inactive in assay [2]. Also, the Potency result (in assay [3]; in assay [4]; in [7]; in assay [6]; with Papain (Carica papaya)) was “inactive” in each case. In addition, in assay [8], the Potency is 11.2 µM (active).

`O=S(=O)(c1cccc2c(Cl)cccc12)N1CCCNCC1`: the compound was classed as inactive in assay [2]. The Potency result in assay [3], in assay [4], in assay [7], in [6], in assay [11] and in assay [8] was “inactive” throughout. For the same compound, in the assay with Papain (Carica papaya), the Potency result was “inactive”.

Take `O=c1cc(O)cc(/C=C/c2ccc(O)c(O)c2)o1`: the Potency result in assay [1], in assay [4] and in assay [6] was “inactive” throughout. The compound was called inactive in [2]. Besides, in assay [8], the Potency was 20 µM (active).

For the compound `C=CCn1c(=O)c2c(nc(-c3ccc(S(=O)(=O)O)cc3)n2C)n(C)c1=O`, the Potency entry in assay [1], in assay [4], in assay [7] and in assay [5] was “inactive” in each case. Also, the compound was called inactive in [2]. Moreover, the Potency in the assay with Papain (Carica papaya) was 25.1 µM (active).

As for `COc1cc(N)c(Cl)cc1C(=O)OCCN1CCCCC1`, the Potency result (in assay [1]; in assay [4]; in assay [6]; in assay [5]; with Papain (Carica papaya)) was “inactive” in each case. Further, in [2], the result was inactive.

Regarding `CN(CC[C@@H](Oc1ccc(C(F)(F)F)cc1)c1ccccc1)CC(=O)O`, the Potency result (in assay [1]; in assay [4]; in assay [7]; in assay [6]; in assay [5]; with Papain (Carica papaya)) was “inactive” throughout. Moreover, the result in [2] was inactive.

For `c1ccc2c(c1)CC(N1CCN(c3cccc4c3OCCO4)CC1)C2`, the Potency entry (in assay [1]; in [4]; in assay [7]; in [5]; with Papain (Carica papaya)) was “inactive” in each case. The call in [2] was inactive.

Regarding `Cc1cccc(C2CN(C)CCc3c2cc(O)c(O)c3Cl)c1` (stereo not given), the Potency entry (in [1]; in assay [4]; in assay [7]; with Papain (Carica papaya)) was “inactive” throughout. In addition, the result in [2] was inactive.

Turning to `Nc1ccc(N2C(=O)c3ccccc3C2=O)c(Cl)c1`, the Potency entry (in [1]; in [4]; in assay [7]; in assay [6]; with Papain (Carica papaya)) was “inactive” each time. Moreover, the result in [2] was inactive.

On to `NC(=Nc1ccccc1)NC(=O)c1nc(Cl)c(N)nc1N`, for which the compound was called inactive in assay [2]. Moreover, the Potency result in assay [3], in assay [4], in assay [7], in assay [6], in [11] and in [8] was “inactive” throughout. Further, the Potency in the assay with Papain (Carica papaya) is 25.1 µM (active).

As to `C=CCN1CCc2c(cc(O)c(O)c2Br)[C@@H](c2ccccc2)C1`, the call in assay [2] was inactive. The Potency entry (in assay [3]; in [4]; in assay [7]; in [6]; in assay [5]; with Papain (Carica papaya)) was “inactive” each time.

`O=C(c1ccc2c(c1)OCCO2)N1CCCCC1`: the Potency entry (in assay [1]; in assay [4]; in assay [7]; in assay [6]; in [5]; with Papain (Carica papaya)) was “inactive” in each case. Also, in assay [2], the outcome was inactive.

Regarding `CC(C)(C)NCC(O)COc1cccc2[nH]c(=O)[nH]c12` (stereo not given), the Potency result (in assay [1]; in assay [4]; in assay [7]; in assay [6]; in assay [5]; in the assay with Papain (Carica papaya)) was “inactive” in each case. Also, the result in [2] was inactive.

For `CN(C)CCC(c1ccc(Br)cc1)c1ccccn1` (stereo not given), the Potency result (in assay [1]; in [4]; in assay [6]; in assay [5]; with Papain (Carica papaya)) was “inactive” throughout. The compound was classed as inactive in assay [2].

`Nc1ccc(-c2ccc3ccccc3n2)cc1`: the Potency entry in assay [1], in assay [4], in [7], in assay [6] and in assay [11] was “inactive” each time. In addition, the result in assay [2] was inactive. Further, in assay [12], the max response was -7.29%.

Consider `CC(N)=O`, for which the Potency entry (in assay [1]; in assay [4]; in assay [7]; in assay [6]; in assay [5]; in the assay with Papain (Carica papaya)) was “inactive” throughout. Besides, the compound was classed as inactive in assay [2].

Take `OC[C@H]1NC[C@@H](O)[C@@H]1O`: the Potency entry (in assay [1]; in assay [4]; in [7]; in assay [6]; in the assay with Papain (Carica papaya)) was “inactive” in each case. The result in [2] was inactive.

For `COc1ccc2c(c1)CCC1C2CC[C@@]2(C)C1CC[C@@H]2NCCCCCCN1C(=O)C=CC1=O` (stereo not given in full), the Potency result (in [1]; in assay [4]; in assay [7]; in assay [6]; in [5]; with Papain (Carica papaya)) was “inactive” throughout. The call in assay [2] was inactive.

For `CCCc1c(-c2ccc(O)cc2)nn(-c2ccc(O)cc2)c1-c1ccc(O)cc1`, the Potency entry (in [1]; in assay [4]; in assay [7]; in [5]; in the assay with Papain (Carica papaya)) was “inactive” in each case. Moreover, the outcome in assay [2] was inactive.

Turning to `COc1ccc2c(c1)c(CC(=O)O)c(C)n2Cc1ccc(Cl)cc1`, the Potency entry (in assay [1]; in [4]; in [7]; in assay [5]; in the assay with Papain (Carica papaya)) was “inactive” in each case. In addition, the compound was classed as inactive in assay [2].

Consider `CC(N)(Cc1ccc(O)cc1)C(=O)O` (stereo not given), for which the Potency entry (in assay [1]; in [4]; in assay [7]; in assay [6]; in assay [5]; in the assay with Papain (Carica papaya)) was “inactive” each time. For the same compound, the compound was classed as inactive in assay [2].
